This is a sample that favours compounds with a hit; in the whole collection about 2.8% have one here.
RGS4 inh: Inhibitors of Regulator of G Protein Signaling (RGS) 4: qHTS. hit rate 0.039% among 390,000. Regulator of G-protein signaling 4 (Homo sapiens), P49798. Transcreener GDP fluorescence polarization, RGS4-accelerated GTP hydrolysis. Potency, µM (doses to about 114 µM), for inactives: top-dose activity change, negative = inhibition, actives largely listed as inhibitors. AID 504845, 2011; active = well fitted inhibition curve with a large enough effect; inconclusive = small, poorly fitted or top-dose-only effect; inactive = no such curve, though single readings can be large or run the other way; also: potency is read from the fitted curve at half-maximal effect; % is scaled to controls: 0 for no effect and ±100 for the full control effect; nearly all actives have a fitted effect of over 75% in size
Target sequence (P49798 whole entry, looked up): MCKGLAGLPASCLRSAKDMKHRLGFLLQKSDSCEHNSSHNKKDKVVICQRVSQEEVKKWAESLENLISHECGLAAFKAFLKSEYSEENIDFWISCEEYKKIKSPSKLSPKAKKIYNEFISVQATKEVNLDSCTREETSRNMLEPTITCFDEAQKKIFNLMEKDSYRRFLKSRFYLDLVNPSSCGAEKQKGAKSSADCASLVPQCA
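MLSMR compounds (23 nl, pin-transferred) preincubated 10 min at room temperature with a 500nM (2x) first reagent, then RGS4 at 900nM (2x) plus Transcreener GDP mix added; fluorescence polarization (620/688 nm) read before and after 90 min at 30 °C.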
LDHA inh: qHTS assay for inhibitors of human lactate dehydrogenase. L-lactate dehydrogenase A chain (Homo sapiens), P00338. purified LDHA, NADH/diaphorase-resazurin fluorescence; stronger effect = lower value. activity change, % (values are at about 110 or 230 µM). hit rate 0.15% among 480,000. AID 1347041, 2019; in the data active = activity change below about -30%; inconclusive = mostly about -25% to -30%;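 also: plate controls were DMSO wells for no effect and wells without enzyme for full effect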
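Resorufin fluorescence (ex540/em590), read at 0 and 20 min after diaphorase/resazurin addition, reports the NADH left after a 5 min room-temperature reaction of 2 nM human LDH5 with 0.06 mM NADH and 0.2 mM pyruvate.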
DRD3 antagonist: qHTS of D3 Dopamine Receptor Antagonist: qHTS | D3R cells, DiscoveRx beta-arrestin luminescence, antagonist mode; stronger effect = lower value | hit rate 2.5% among 360,000 | max response, negative = inhibition, % | D(3) dopamine receptor (Homo sapiens), P35462; in the data active = max response below about -50%; inconclusive = no clear call, values can overlap the other calls; also: % is scaled to controls: 0 for no effect and ±100 for the full control effect
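Cells plated overnight at 1500 cells/well, then exposed to library compounds with dopamine controls for 90 minutes at 37 degrees C. DiscoveRx reagent added for 30–60 minutes at room temperature; luminescence read, quantitative HTS format.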
PI4K2A block: qHTS for small molecular inhibitors of PI4K2A; hit rate 0.13% among 420,000; purified PI4K2A, ADP-Glo luminescence, 1 h; stronger effect = lower value; AID 1346378, 2018; activity change, negative = inhibition, % at 76.9 µM; Phosphatidylinositol 4-kinase type 2-alpha (Homo sapiens), Q9BTU6; in the data active = activity change below about -50%; inconclusive = mostly about -30% to -49%;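 also: -100% = wells without enzyme as full effect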
Target sequence (Q9BTU6 whole entry, looked up): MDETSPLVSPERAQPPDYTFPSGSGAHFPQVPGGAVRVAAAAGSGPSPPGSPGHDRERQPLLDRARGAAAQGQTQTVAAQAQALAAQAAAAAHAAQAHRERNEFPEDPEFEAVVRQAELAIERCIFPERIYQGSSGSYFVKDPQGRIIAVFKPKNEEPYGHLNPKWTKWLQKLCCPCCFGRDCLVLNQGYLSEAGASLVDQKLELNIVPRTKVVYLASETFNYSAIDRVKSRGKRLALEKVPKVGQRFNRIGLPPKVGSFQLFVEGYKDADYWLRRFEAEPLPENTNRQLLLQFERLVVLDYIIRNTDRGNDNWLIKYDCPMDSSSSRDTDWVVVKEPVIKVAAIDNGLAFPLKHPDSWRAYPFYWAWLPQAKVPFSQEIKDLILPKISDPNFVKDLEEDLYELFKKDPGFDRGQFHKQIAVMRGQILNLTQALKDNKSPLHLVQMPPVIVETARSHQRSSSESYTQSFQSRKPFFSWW
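Compounds are screened against recombinant PI4K2A using PI as substrate and ATP, the latter dispensed at 300 microM. Reactions run one hour at ambient temperature before ADP-Glo detection; full inhibition defined by wells lacking enzyme.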
DRD3 agonist: qHTS of D3 Dopamine Receptor Agonist: qHTS | hit rate 0.58% among 410,000 | max activation, % | D3R DiscoveRx beta-arrestin cells, luminescence, 90 min | D(3) dopamine receptor (Homo sapiens), P35462; in the data active = max activation above about 30%; also: 0% is about no effect
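Agonist mode: compounds and dopamine controls were applied to plated cells for 90 min at 37 degrees C after an overnight attachment at 1500 cells/well. Luminescent read-out followed 30 - 60 minutes at room temperature with DiscoveRx detection reagent.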
Akt phos inh: HTS Assay for Inhibitors of Akt Phophorylation: Primary Screen; Neuro2A IGF-stimulated pAkt S473 HTRF, 20 min; stronger effect = lower value; activity change, % for hits at 50 µM; hit rate 0.32% among 360,000; AID 651550, 2012; in the data active = activity change below about -80%; inconclusive = mostly about -51% to -80%; also: % is scaled to controls: 0 for no effect and ±100 for the full control effect
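Neuro2A cells in DMEM with 0.5% FBS, overnight at 37 deg C, given compound at single 50 µM final, then IGF (6 nM final) for 20 min at 37 deg C. Lysed; phospho-Akt Ser473 by HTRF after 24 h, 665/615 ratio.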
Starred values were filed as active, the others as inactive; i = inactive; ? = inconclusive; · = no result given; [ ] = dose if it differs, or a comment.

SMILES	RGS4 inh	LDHA inh	DRD3 antagonist	PI4K2A block	DRD3 agonist	Akt phos inh
CCn1c(CSc2nc3ccccc3[nH]2)nc2cc(C(=O)O)ccc21	?	-30*	-21	-3	-6	i
Cc1cc(C(=O)NCCc2ccccc2)ccc1[N+](=O)[O-]	15%	-6	-55*	4	-12	i
COc1ccccc1Nc1nc(N)nc(CN2CCC(C)CC2)n1	3%	-3	-18	-1	-14	i
CCCc1c(CC)c(=N)c2ccccc2n1C	-38%	-45*	4	-11	-4	i
CCCOc1ccc(C(=O)NCc2coc(-c3cccs3)n2)cc1	·	-2	·	·	·	·
COc1ccccc1C(=O)COC(=O)Cc1ccc(Cl)cc1Cl	·	9	·	·	·	·
Nc1nc(CN2CCN(c3ccccc3)CC2)nc(N2CCCc3ccccc32)n1	-4%	0	?	3	6	i
CCOc1cc2[nH]c(=O)n(CCCC(=O)N3CCN(c4ccc(OC)cc4)CC3)c(=O)c2cc1OCC	22%	-1	·	2	30*	·
COc1ccc(N2CCN(CCCNC(=O)CN3CCN(Cc4ccccc4C)C3=O)CC2)cc1	2%	-2	?	-16	-7	-111%*
CC1([N+](=O)[O-])COC2(OC1)C(=O)Nc1ccccc12 (stereo not drawn)	0%	-2	0	1	-11	i
OCCCNCc1ccc(N(c2ccccc2)c2ccccc2)cc1	-5%	-16	-66*	-3	-21	i
OCCC1CN(C/C(Cl)=C/c2ccccc2)CCN1C1CCCC1 (stereo not drawn)	26%	-5	-19	5	-9	i
COc1ccc(S(N)(=O)=O)cc1C(=O)NCCCN1CCN(c2ccccc2OC)CC1	26%	-2	-92*	9	-5	i
CCCn1c(N2CCN(CC(=O)NCc3cccs3)CC2)nc2ccccc21	-29%	0	-67*	-4	-3	-110%*
CC(Sc1nnc(-c2cccs2)n1C1CC1)C(=O)N(C)Cc1ccccc1 (stereo not drawn)	·	10	·	·	·	·
CC(C)Cn1c(N)c(C(=O)COC(=O)C2CC(=O)N(Cc3ccccc3Cl)C2)c(=O)n(C)c1=O (stereo not drawn)	3%	-5	58	-1	39*	i
O=c1ccc(-c2ccc(Cl)cc2)nn1CCNS(=O)(=O)c1ccc(C(F)(F)F)cc1	·	4	·	·	·	·
COc1ccccc1NC(=O)CCN1CCCCCC1	20%	-4	-111*	0	-33	i
CC(=O)NNC(=O)CCC(=O)Nc1ccccc1	12%	1	-80*	3	2	i
O=C(Nc1nc2ccc(F)cc2s1)c1ccc(CN2CCCCC2)cc1	·	5	·	·	·	·
Cc1nn2c(NCCN3CCOCC3)c3c(nc2c1-c1ccccc1)CCCC3	-23%	8	4	7	-8	i
O=S(=O)(Nc1cccc2cccnc12)c1cccc(F)c1	·	20	·	·	·	·
COc1ccc(Cl)cc1C(=O)NCCCN1CCOCC1	-16%	-6	1	-2	-7	i
C=CCC(Nc1ccccc1)C12C=CC(O1)C(C(=O)OC)=C2C(=O)OC (stereo not drawn)	?	-5	-78*	14	-7	i
Cc1ccc(-n2cccn2)c(CN2CCCC(C(=O)c3ccc4c(c3)OCO4)C2)c1 (stereo not drawn)	16%	-3	-63*	1	-32	i
SMILES	RGS4 inh	LDHA inh	DRD3 antagonist	PI4K2A block	DRD3 agonist	Akt phos inh
Cc1cccc(N=C2NC(=O)/C(=C/c3cccnc3)S2)c1C	-16%	-3	-61*	0	-4	i
CC(=O)Oc1oc(-c2ccccc2)nc1C=Nc1ccc(N(C)C)cc1	-10%	-3	-14	21	1	i
O=C(NCCC(=O)N1CCN(c2ncccn2)CC1)c1ccc(Cl)cc1	·	-4	·	·	·	·
Cc1cc(C)c2ccc(C(=O)O)nc2c1O	1%[56.9 µM]	11	-63*	-6	-6	i
Cc1ccc(NC(=O)CCSc2nc(-c3ccc4c(c3)OCO4)cc(C(F)(F)F)n2)c(C)c1	-7%	-3	·	-4	56*	·
NC(=O)c1ccccc1OCC(=O)NS(=O)(=O)c1ccccc1	11%	-12	-65*	-3	-2	i
COc1ccc(NC(=O)Nc2cccs2)cc1Cl	0%	0	-63*	-1	-1	i
Cc1c(Cl)cccc1-n1c2c(c(=O)[nH]c1=O)CN(CCc1ccccc1)CN2	·	10	·	·	·	·
COc1ccccc1N1CCN(CCCN2C(=O)C3CCCN3C2=O)CC1 (stereo not drawn)	-19%	1	-83*	-3	-13	i
Cc1cc(Cn2nc(C(=O)NCc3cccc(C(F)(F)F)c3)cc2-c2ccccc2)on1	11%	1	-60*	-1	-15	i
CC(=O)N1N=C(c2cccs2)CC1c1cccc([N+](=O)[O-])c1 (stereo not drawn)	19%[56.9 µM]	-3	-60*	-4	-12	i
Fc1cccc(Cl)c1CN1CCc2ccccc2C1	·	5	·	·	·	·
CCOC(=O)C(CN1CCCC1)c1ccccc1 (stereo not drawn)	19%	-10	-1	-5	-30	i
O=C(COC(=O)C1CC2C=CC1C2)Nc1cccc(S(=O)(=O)N2CCCCCC2)c1 (stereo not drawn)	-22%	0	32	-5	2	i
Cc1cc(C)cc(CC(=O)N2CCC2(C)C(=O)NS(=O)(=O)c2ccc(C#N)cc2)c1 (stereo not drawn)	·	-8	0	-3	70*	i
O=C(CSc1ccc2ccccc2c1)Nc1ccncc1	-17%	4	11	3	23	i
CCNC(=O)NC(=O)C(C)N(C)CC(=O)Nc1cccc2ccccc12 (stereo not drawn)	·	-33*	·	·	·	·
Cn1c(N)c(C(=O)COC(=O)c2cc(-c3ccc(F)cc3)nc3ccccc23)c(=O)n(C)c1=O	·	2	·	·	·	·
CC1CCC2C(=O)N(c3ccc(C(=O)Oc4cccc5cccnc45)cc3)C(=O)C2C1 (stereo not drawn)	-32%	27	-68*	-11	-30	i
COc1ccc(N/N=C(/Oc2ccc([N+](=O)[O-])cc2)C(C)=O)cc1	21%	1	?	8	-4	-114%*
